Experimental data as given in PubChem BioAssay (Tox21).
Records with an inconclusive call do not appear. Entries that show only a call come without a potency. Unmarked numbers belong to inactive results. Calls of active or inactive are those of the source. Unless noted, calls come from the whole dose curve.

Columns and labels:
[1] = qHTS assay to identify small molecule agonists of the vitamin D receptor (VDR) signaling pathway - cell viability counter screen (AID 743224; active = well fitted curve in the direction sought with a large enough effect in the repeat runs; an effect the other way counts as inactive or inconclusive; note: series mostly up to about 63 µM; nearly all actives have a fitted effect of over 50% in size)
How it was run: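 Counter screen for cytotoxicity: VDR-bla cells at 2,000 cells/well, 16 h compound exposure, then CellTiter-Glo luminescence after the beta-lactamase measurement.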

[2] = qHTS assay to identify small molecule antagonists of the vitamin D receptor (VDR) signaling pathway - cell viability counter screen (AID 743225; active = well fitted curve in the direction sought with a large enough effect in the repeat runs; an effect the other way counts as inactive or inconclusive; note: nearly all actives have a fitted effect of over 50% in size)
How it was run: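 Read-out: CellTiter-Glo luminescence measured 30 min after reagent addition at room temperature. Cells were VDR-bla HEK 293T exposed 16 h at 37C, 5% CO2, to compound with 3 nM final calcitriol agonist.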

[3] = qHTS assay to identify small molecule agonists of the NFkB signaling pathway (AID 1159509; active = well fitted curve in the direction sought with a large enough effect in the signal ratio in the repeat runs, not every such curve was filed as active; the % refers to the signal ratio; note: series mostly up to about 61 µM)
How it was run: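 Beta-lactamase reporter assay run in quantitative high-throughput format on an NF-kB-responsive ME-180 line, with 5 hr compound treatment and a FRET-based blue/green fluorescence readout.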

[4] = qHTS assay to identify small molecule agonists of the NFkB signaling pathway - cell viability counter screen (AID 1159515); note: series mostly up to about 61 µM; nearly all actives have a fitted effect of over 55% in size
How it was run: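 Counter screen run alongside the NFkB-bla agonist assay: ME-180 reporter cells exposed to compounds for 5 hr, then lysed with CellTiter-Glo in the same wells. Luminescence, read after 30 min, reflects viable cells.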

[5] = qHTS assay to identify small molecule agonists of the endoplasmic reticulum stress response signaling pathway (AID 1159516; active = well fitted activation curve with a large enough effect in the signal ratio in the repeat runs, not every such curve was filed as active; the % refers to the signal ratio)
How it was run: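 For this screen, HeLa cells stably carrying beta-lactamase under the ER stress response element received test compounds, positive controls or DMSO for 5 hr at 37 C; B/G FRET substrate was then added and dual-wavelength emission recorded.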

[6] = qHTS assay to identify small molecule agonists of the endoplasmic reticulum stress response signaling pathway - cell viability counter screen (AID 1159517); note: series mostly up to about 61 µM; nearly all actives have a fitted effect of over 50% in size
How it was run: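 Steps: seed 1,500 ESRE-bla HeLa cells per well; incubate overnight at 37 C, 5% CO2; add compounds in DMSO for 5 hr; run FRET substrate 2 hr RT; add CellTiter-Glo, wait 30 min, read luminescence.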

[7] = qHTS assay to identify small molecule antagonists of the retinoid-related orphan receptor gamma (ROR-gamma) signaling pathway - cell viability counter screen (AID 1159520; active = well fitted curve in the direction sought with a large enough effect in the repeat runs; an effect the other way counts as inactive or inconclusive; note: nearly all actives have a fitted effect of over 50% in size)
How it was run: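 Tet-on ROR gamma CHO cells were given compounds for 2 hr, then doxycycline hyclate at 1 uM final, and incubated 16 hr at 37 C. Viability was measured as ATP content by CellTiter-Glo luminescence.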

[8] = qHTS assay to identify small molecule agonists of the AP-1 signaling pathway - cell viability counter screen (AID 1159525); note: nearly all actives have a fitted effect of over 55% in size
How it was run: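 Same-well cytotoxicity counter screen of the Tox21 10K library in ME-180 cells. The readout is ATP-dependent luminescence after 5 h compound treatment. Data are normalised to DMSO and tetra n-octyl ammonium bromide controls.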

[9] = qHTS assay to identify small molecule agonists of the AP-1 signaling pathway (AID 1159526); note: potency is the fitted concentration of half-maximal effect
[10] = target: Nuclear receptor ROR-gamma (Homo sapiens) (UniProt P51449); test: qHTS assay to identify small molecule antagonists of the retinoid-related orphan receptor gamma (ROR-gamma) signaling pathway (AID 1159521; active = well fitted curve in the direction sought with a large enough effect in the repeat runs; an effect the other way counts as inactive or inconclusive; note: nearly all actives have a fitted effect of over 50% in size; note: potency is the fitted concentration of half-maximal effect)
How it was run: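 CHO Tet-on RORγ, RORE-luc reporter. Cpd 2 h pre-incubation, then dox hyclate 1 uM final, 16 h, 37 C/5% CO2. ONE-Glo luminescence; decrease = antagonist.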

| SMILES | outcome [1] | outcome [2] | outcome [3] | outcome [4] | outcome [5] | outcome [6] | Potency [7] | outcome [8] | Potency [9] | Potency [10] |
| --- | --- | --- | --- | --- | --- | --- | --- | --- | --- | --- |
| CSc1nc(NC2CC2)nc(NC(C)(C)C)n1 | inactive | inactive | inactive | inactive | inactive | inactive | inactive | inactive | inactive | – |
| CC(C)(O)Cc1ccccc1 | inactive | inactive | inactive | inactive | inactive | inactive | – | – | inactive | inactive |
| O=C(O)CCNC(=O)c1ccc(N=Nc2ccc(O)c(C(=O)O)c2)cc1 | inactive | inactive | inactive | inactive | inactive | inactive | – | inactive | inactive | – |
| Cc1onc(-c2ccccc2)c1-c1ccc(S(N)(=O)=O)cc1 | – | inactive | inactive | inactive | inactive | inactive | – | – | inactive | inactive |
| OC1OC[C@@H](O)[C@H](O)[C@H]1O (stereo partly drawn) | inactive | inactive | inactive | inactive | inactive | inactive | – | inactive | inactive | inactive |
| Nc1ccn(C2CO[C@H](CO)O2)c(=O)n1 (stereo partly drawn) | inactive | inactive | inactive | inactive | inactive | inactive | – | inactive | inactive | inactive |
| CCCOCC(C)OCC(C)O (stereo not drawn) | inactive | inactive | inactive | inactive | inactive | inactive | – | inactive | inactive | inactive |
| CCCCCCCCCCCCCCC | inactive | inactive | inactive | inactive | inactive | inactive | – | inactive | inactive | inactive |
| CC(C)=CCC/C(C)=C/C(=O)O | inactive | – | inactive | inactive | inactive | inactive | – | inactive | inactive | inactive |
| O=C1CC2(CCCC2)CC(=O)N1 | inactive | – | inactive | inactive | inactive | inactive | – | inactive | inactive | inactive |
| CC(C)N1C(=O)c2ccccc2C1=O | inactive | inactive | inactive | inactive | inactive | inactive | – | – | inactive | inactive |
| O=C(O)C1CCC1 | inactive | inactive | inactive | inactive | inactive | inactive | inactive | – | inactive | – |
| CC(C)(C)CC(C)(C)N | inactive | inactive | inactive | inactive | inactive | inactive | – | inactive | inactive | inactive |
| CC(=O)OC(C)(C)C | inactive | inactive | inactive | inactive | inactive | inactive | – | inactive | inactive | – |
| CC(C)(C)N(CCO)CCO | inactive | inactive | inactive | inactive | inactive | inactive | – | inactive | inactive | inactive |
| CCO[Si](C)(OCC)OCC | inactive | inactive | inactive | inactive | inactive | inactive | – | inactive | inactive | inactive |
| CCCCCC[C@@H](CCC)C(=O)O | inactive | inactive | inactive | inactive | inactive | inactive | – | inactive | inactive | inactive |
| O=C1OC(=O)c2cc([N+](=O)[O-])ccc21 | inactive | inactive | inactive | inactive | inactive | inactive | – | inactive | inactive | inactive |
| c1cc(CN2CCCCC2)cc(OCCCNc2nc3ccccc3s2)c1 | inactive | – | inactive | inactive | inactive | inactive | – | inactive | 26.8 µM (active) | 26.6 µM (active) |
| OCC(O)[C@@H](O)[C@H](O)[C@H](O)CO[C@H]1O[C@H](CO)[C@@H](O)[C@H](O)[C@H]1O (stereo partly drawn) | inactive | inactive | inactive | inactive | inactive | inactive | inactive | inactive | inactive | – |
| NC(=O)c1ncn([C@@H]2O[C@H](CO)[C@@H](O)[C@H]2O)c1N | inactive | inactive | inactive | inactive | inactive | inactive | – | inactive | inactive | inactive |
| CCCCCCCCCCCl | inactive | inactive | inactive | inactive | inactive | inactive | inactive | inactive | inactive | – |
| C=C(C)C(=O)OCCC(C)OC(=O)C(=C)C (stereo not drawn) | inactive | inactive | inactive | inactive | inactive | inactive | – | inactive | inactive | inactive |
| CCCCCCCCCCCCCCCCCCOCC(O)CO (stereo not drawn) | inactive | inactive | inactive | inactive | inactive | inactive | – | inactive | inactive | inactive |
| NC(=O)CCCCC1CCSS1 (stereo not drawn) | inactive | – | inactive | inactive | inactive | inactive | inactive | – | inactive | – |
